# Assay results: ChEMBL document CHEMBL3988442, “University of Dundee, Small-Polar-MMV Screening Library” (2021)
# The campaign covered roughly 69,000 compounds. About 420 (0.61%) showed an effect of 50% or more. The sample holds strong results, similar compounds and a random draw of the others, so the mix is not that of the screen.
# Target: T1, Histidine--tRNA ligase (Leishmania infantum) (UniProt A4I591)
# T1 sequence (whole entry): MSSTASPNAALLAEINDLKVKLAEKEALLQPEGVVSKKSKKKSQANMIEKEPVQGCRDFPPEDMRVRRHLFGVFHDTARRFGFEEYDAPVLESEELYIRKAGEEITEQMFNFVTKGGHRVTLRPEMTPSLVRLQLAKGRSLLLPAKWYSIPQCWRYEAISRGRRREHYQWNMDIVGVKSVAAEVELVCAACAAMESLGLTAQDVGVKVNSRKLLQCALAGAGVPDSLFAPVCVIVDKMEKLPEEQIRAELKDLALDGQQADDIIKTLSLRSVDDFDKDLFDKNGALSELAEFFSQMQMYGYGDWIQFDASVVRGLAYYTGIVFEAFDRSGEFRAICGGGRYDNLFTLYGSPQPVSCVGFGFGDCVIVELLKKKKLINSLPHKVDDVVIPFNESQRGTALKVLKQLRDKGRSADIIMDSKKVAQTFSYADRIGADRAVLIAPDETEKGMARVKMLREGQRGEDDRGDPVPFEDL
# Assay: Leishmania infantum Histidine tRNA synthetase (LdHisRS)
# Assay type: functional
# Parameters: scale not given: in the data most compounds retested in dose-response had high values
# Details: 30 µM
row,SMILES,Percent Effect [%]
1,CC(C)NC(=O)N1CCCCC1c1nnc2n1CCNC2 (configuration not stated),30.3
2,CC1=N[C@@]2(CC[C@@H]3CN(CC(=O)N(C)C)C[C@@H]32)C(=O)N1CC1CC1,23.1
3,CCc1cnc(N2C[C@H](OCc3csc(C)n3)[C@H]3COC[C@H]32)nc1,20.7
4,Cc1nc(CN2C[C@@H]3CN(C(=O)NC(C)C)C[C@@H]3C2=O)cs1,2.94
5,Cn1c(NCCN2CCCCCC2)c(C#N)c(=O)n(C)c1=O,24.7
6,Cc1ccncc1NC(=O)C1CSc2ncc(C)c(=O)n2C1 (configuration not stated),15.4
7,CSc1nc(N)cc(N2C[C@@H]3CC[C@H](C2)N(Cc2cscn2)C3=O)n1,11
8,CN1[C@@H](C(=O)NCC2CC2)C[C@@H]2CN(Cc3ccco3)C[C@@H]21,17.1
9,CCOc1cc(N2CCN(C(=O)c3ccc(OC)cc3)CC2)nc(C)n1,5.98
10,Cc1ccc(S(=O)(=O)Nc2ccc(=O)n(C)c2)c(Br)c1,32.7
11,COc1ccc(-c2nc(CCNc3nnc(C)c(C)c3C#N)co2)cc1,57.1
12,CC(C)NC(=O)c1sc2ccccc2c1[C@H]1CC[C@H](CN)CC1,8.45
13,O=C(NC1CC1)[C@H]1COC[C@H]2CN(c3ncc(F)cn3)C[C@H]21,12
14,CCC1CN(CCNC(C)=O)CCN1CCOC (configuration not stated),4.76
15,Cc1ccc(N(C)[C@@H]2CC[C@@H]3CN(C(=O)CC4CCOCC4)C[C@@H]32)nn1,12.8
16,Cc1cc(C(=O)NCC(C)C)c2c(C3CCCN3)noc2n1 (configuration not stated),4.14
17,Cc1nn(CCC#N)c(C)c1[C@@H]1C=C[C@@H](NCc2ccc(F)cc2)C1,25
18,Fc1cnc(N2CCC3(CC2)CC(OCc2cccnc2)CO3)nc1 (configuration not stated),8.77
19,CS(=O)(=O)N1C[C@H]2N(c3ncccn3)CCC[C@@]2(C(=O)NCC2CC2)C1,6.36
20,Cn1ccnc1CN1C(=O)CO[C@H]2CN(CCCc3ccccc3)C[C@H]21,17.6
21,Cc1ccc(C(=O)N2CCO[C@H]3[C@H](OCCN(C)C)CC[C@@H]32)cn1,9.72
22,Cc1n[nH]c(C)c1-c1cc(-c2cc[nH]c2)nc(N)c1C#N,31.9
23,Cc1cnccc1-c1cnn(CCNC(=O)c2ccccn2)c1C1CC1,4.25
24,Cc1nnsc1CNC(=O)Nc1cccc(N2CCN(C)C2=O)c1,11.8

row,SMILES,Percent Effect [%]
1,CC(=O)c1ccc(C(=O)N2C[C@@H]3CC[C@H](C2)N(CC2CCC2)C3)s1,19.2
2,CN(C)C(=O)[C@@H]1CCO[C@@H]2CCN(c3ncccn3)C[C@@H]21,0
3,CC(C)N1C[C@@H]2OCC(=O)N(Cc3ccccc3)[C@@H]2C1,8.11
4,NCc1ccnc(Oc2ccccc2)c1,59
5,COc1ccc2c(c1)CC(NCc1cccc(OCC(N)=O)c1)CC2 (configuration not stated),59
6,COc1cccn(CC(=O)N2CCCC3(CCCCC3)C2)c1=O,110
7,COc1cccc(C2CC(=O)Nc3nc(N4CCOCC4)sc32)c1OC (configuration not stated),111
8,Nc1ccc(C(=O)N2C[C@@H]3CC[C@H](C2)N(Cc2ccccc2)C3)cn1,9.57
9,CCCn1nc2c(cc1=O)CN(Cc1nc(-c3ccco3)no1)CC2,5.5
10,Cc1cnccc1NC(=O)CCc1ccsc1,9.33
11,NC[C@H]1CC[C@H](C(NC(=O)c2cccc(F)c2)c2ccccn2)CC1 (some centres not stated),60
12,NC(=O)N1C[C@@H]2CN(C(=O)c3ccco3)C[C@@H]2C1,15.5
13,Cc1noc(C(C)Nc2ccc3c(c2)CCC3)n1 (configuration not stated),9.38
14,NC(=O)CN(Cc1ccc(Br)cc1)C(=O)c1ccccn1,7.29
15,Cc1cccnc1NC(=O)C1CSc2ncc(C)c(=O)n2C1 (configuration not stated),20.5
16,Cn1ccc(CN2CCC(CC(=O)NC3CCCC3)CC2)cc1=O,-8.33
17,Cc1cc(-c2nn(C)c(Cl)c2CN2Cc3ccccc3C(O)C2)no1 (configuration not stated),66.7
18,CC(C)C(=O)N1CC[C@H]2N(C)CC[C@@]2(C(=O)Nc2cccnc2)CC1,8.11
19,CCc1ccc(C(=O)NCCNc2ncccn2)cc1,2.63
20,CCOCCN1CCc2cncnc2C1,32.3
21,COc1ccccc1CN1C(=O)O[C@@H]2CN(CC3CC3)C[C@@H]21,10
22,NC(=O)C1=NC2=NS(=O)(=O)c3ccccc3N2N1Cc1ccc(Br)cc1,59.7
23,Cc1cnc(N2C[C@@H]3CN(Cc4ccco4)CCC[C@]3(C(=O)O)C2)nc1,19.4
24,CCCn1cc(-c2cc(-c3cnc(OC)nc3)c(C#N)c(N)n2)c(C)n1,16.4

row,SMILES,Percent Effect [%]
1,O=C1CC(c2ccc(C(=O)O)cc2)c2ncn(-c3cccc(Cl)c3)c2N1 (configuration not stated),51.7
2,CC(C)=CCN1CCN(C(=O)c2snnc2C)[C@H]2CS(=O)(=O)C[C@H]21,5
3,O=C(NCCNc1ncccn1)c1ccc(Br)cc1,18.4
4,CCC(C)NC(=O)c1coc(COc2cccc(F)c2)n1 (configuration not stated),19.7
5,O=C([C@@H]1CCO[C@@H]2CCN(CC3CC3)C[C@H]21)N1CCCCO1,17.9
6,C1CC(CN2C[C@H]3CC[C@@H]2CN(Cc2noc(C4CCCC4)n2)C3)C1,8.51
7,Cn1cc(NC(=O)NCc2ccsc2)ccc1=O,126
8,CC(C)Oc1cccc(CN(C)C(=O)Nc2cccn(C)c2=O)c1,13.9
9,c1ccc2c(c1)N(CC1CCOC1)CC21CCN(c2cnccn2)CC1 (configuration not stated),39.1
10,Cc1ccc(CN2CC[C@@H]3OCCN(Cc4ccncc4)[C@H]3CC2)s1,15.1
11,CN(C)CCN1CCO[C@@H]2CN(C(=O)Cc3ccsc3)CC[C@@H]2C1,10
12,CCn1nc2c(cc1=O)CN(CCCN1CCCC1=O)CC2,30.7
13,Cn1cc(C(C)(O)CNC(=O)c2cc(Br)cn2C)cn1 (configuration not stated),25.5
14,Nc1ccnc(-c2cc(NC3CCNCC3)nc3[nH]ccc23)c1,41
15,Cc1nnc(SCC(=O)c2cc3c(cc2Cl)NC(=O)C3)s1,2.63
16,CCCn1nc2c(cc1=O)CN(Cc1cc(C)on1)CC2,55.8
17,CS(=O)(=O)N1C[C@@H]2CC[C@H](C1)N(Cc1cscn1)C2=O,15.2
18,Cn1cnc2c1CCN(Cc1csc(-c3ccc(F)cc3)n1)C2,10.2
19,O=c1c2cnc(N3CCOCC3)nc2ccn1-c1ccccc1,50
20,Cn1ncc2c1NC(=O)CC2c1ccccc1Br (configuration not stated),-2.5
21,CN(C)C(=O)CN1C[C@@H]2CC[C@H](C1)N(Cc1ccc3nsnc3c1)C2,11.3
22,O=C([C@H]1C[C@@H]2CN(c3ncc(F)cn3)C[C@H]1O2)N1CCOCC1,5.94
23,CCCn1nc2c(cc1=O)CN(CCCN1CCCC1=O)CC2,52.4
24,COCCCN1C(=O)CC[C@H]2CN(Cc3ncc[nH]3)CC[C@H]21,-49.3

row,SMILES,Percent Effect [%]
1,Cn1nc2c(cc1=O)CN(Cc1ccc(-n3cccn3)cc1)CC2,33.3
2,CC(C)c1nc(CC(=O)Nc2nc(CN3CCCCCC3)cs2)cs1,53.3
3,CCc1ncc2c(n1)CN(c1nnc(C)c(C)c1C#N)CC2,12
4,Cc1ccc(C)c(OC(C)C(=O)NCc2cccnc2)c1 (configuration not stated),0
5,Cc1ccc(C(=O)N2C[C@@H]3CCCO[C@@H]3[C@H](N(C)Cc3ccco3)C2)o1,3.23
6,N#Cc1ccc(N2CCCC3(CCN(c4cccnc4)CC3)C2)cc1,51.4
7,Cn1cc(NC(=O)N2CCCC2c2ccccn2)ccc1=O (configuration not stated),108
8,Cn1cc(NC(=O)c2cc[nH]n2)cc(Cl)c1=O,10.3
9,Cc1ccc(S(=O)(=O)NC(CO)CC(C)C)cc1N(C)C (configuration not stated),43.4
10,O=C(c1cnccn1)N1CCN2C[C@H](OCC3CC3)C[C@H]2C1,15.1
11,CCc1cc(N2CCS(=O)(=O)CC2)n2nc(C)c(C)c2n1,13.3
12,CN1CC(NC(=O)CCOc2cccc(Cl)c2)CC1=O (configuration not stated),4.22
13,c1cncc(CN2CC[C@@H]3O[C@H](COCCN4CCCC4)CC[C@@H]32)c1,16
14,NC(=O)NC(=O)CN1CCN(CC2CC2)c2ccccc21,31.2
15,c1cnc(N2C[C@H]3CCN(c4cccnc4)C[C@H]3C2)nc1,23.1
16,COCCN1CCN(C(=O)c2ccc(COC)o2)[C@H]2CS(=O)(=O)C[C@H]21,21.3
17,Cc1nnc(NCc2ccccc2S(=O)(=O)N(C)C)c(C#N)c1C,22
18,CN1[C@H]2CC[C@@H]1CN(C(=O)c1sccc1S(N)(=O)=O)CC2,-12.7
19,Cn1nc2c(cc1=O)CN(Cc1nc(-c3cccs3)no1)CC2,20.3
20,NC(=O)c1ccc(N2CCCCC2)c(NC(=O)c2cc(F)ccc2F)c1,18.3
21,COc1ccc(C)cc1CN1CCC(c2cc3ncccc3cn2)CC1,60.6
22,CN(Cc1ccco1)[C@@H]1CN(Cc2nccn2C)[C@@H]2CCCO[C@H]12,27
23,O=C(Nc1cccn(CC(F)(F)F)c1=O)c1ccncc1F,17.1
24,CCOc1nnc(CN(C)C2CCCN(c3ccc(C)nn3)C2)s1 (configuration not stated),27

row,SMILES,Percent Effect [%]
1,CC(C)NC(=O)C1Cc2nc(-c3ccsc3)sc2N1CC1CC1 (configuration not stated),51.4
2,c1ccc2sc(N3CCN(c4ncnc5c4CCC5)CC3)nc2c1,14.3
3,Cc1ccc(NS(=O)(=O)c2cnn(Cc3ccccc3)c2)c(C(=O)O)c1,23.9
4,CC(C)NC(=O)[C@@]12CCO[C@@H]1CCN(Cc1ccco1)C2,15.1
5,CN(C)C[C@H]1C[C@@H]2CN(C(=O)c3ccco3)C[C@@H]2O1,10.3
6,Cc1cc(CN2CCc3cncnc3C2)on1,24
7,Cn1nc2c(cc1=O)CN(c1ncnc3sccc13)CC2,100
8,COCCc1ncc(-c2c(C#N)c(N)nc3c2CCc2[nH]ccc2-3)cn1,103
9,C[C@@H]1C(=O)NC[C@H]2CN(Cc3ccc4c(c3)OCO4)C[C@H]21,15.6
10,Cc1ncsc1CN1C[C@@H]2COC[C@]2(CNC(=O)c2ccccc2)C1,20.5
11,CN1[C@@H](C(=O)NCC2CC2)C[C@H]2CN(Cc3cccc(C#N)c3)C[C@H]21,17.4
12,O=C(NC[C@H]1OC[C@@H]2CCN(c3ccccn3)C[C@@H]21)c1ccco1,-7.89
13,COc1cccn(CC(=O)N(C)CCSC)c1=O,32
14,COc1cccc(-c2n[nH]c3c2CN(C(=O)c2cccc(=O)[nH]2)CC3)c1,65.6
15,Nc1nc(CC(=O)N2CCCC(CCc3cccc(F)c3)C2)cc(=O)[nH]1 (configuration not stated),78.3
16,CC(C)CN1C[C@@H]2OCC(=O)N(c3ccccc3)[C@@H]2C1,21.6
17,Cc1nccn1-c1ccc(NS(=O)(=O)c2cnn(C(C)C)c2)cn1,50.6
18,Cc1noc(C)c1CNc1cccc(C(=O)N2CCCC(O)C2)c1 (configuration not stated),27.4
19,COc1ccc(CN2C[C@@H]3CN(Cc4ccncc4)C[C@@H]3C2=O)cc1,13.6
20,Cn1cnc2c1CCN(Cc1csc(-c3ccccc3)n1)C2,15.7
21,O=C(O)C1c2nc[nH]c2CCN1CC(c1ccccc1)c1ccccc1 (configuration not stated),107
